# Experimental data reported in article PMC7862700, “An all-to-all approach to the identification of sequence-specific readers for epigenetic DNA modifications on cytosine”.
# Columns and labels:
# Test in all cases: DAPPL (digital affinity profiling via proximity ligation, sequencing); 10 mM Tris-HCl pH 7.5, 50 mM NaCl, 1 mM DTT, 4% glycerol, room temperature, 30 min; GST-TFs on glutathione beads, 16-mer random dsDNA library, 0.1% formaldehyde crosslink after washing; high values mean tight binding
# Conditions in all cases: protein: recombinant; tags: N-terminal GST; dsDNA, one strand shown
# ERG = molecular target: T1, ERG (Homo sapiens, UniProt P11308 1-479)
# T1 sequence: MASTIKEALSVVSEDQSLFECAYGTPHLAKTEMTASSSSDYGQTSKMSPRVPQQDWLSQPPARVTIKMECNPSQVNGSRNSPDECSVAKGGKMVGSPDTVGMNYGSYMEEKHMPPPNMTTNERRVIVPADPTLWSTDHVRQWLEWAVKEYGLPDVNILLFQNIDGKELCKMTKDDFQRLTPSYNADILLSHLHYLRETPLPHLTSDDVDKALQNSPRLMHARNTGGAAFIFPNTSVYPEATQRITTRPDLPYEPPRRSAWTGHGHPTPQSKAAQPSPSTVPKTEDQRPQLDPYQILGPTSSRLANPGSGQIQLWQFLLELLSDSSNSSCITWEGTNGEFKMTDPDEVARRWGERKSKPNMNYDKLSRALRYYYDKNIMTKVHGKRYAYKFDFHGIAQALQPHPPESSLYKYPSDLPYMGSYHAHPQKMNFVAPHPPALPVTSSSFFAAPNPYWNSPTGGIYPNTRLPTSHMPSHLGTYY
# Procedure, shortened: (§1)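 Pools were built from human transcription factors expressed in yeast as GST fusions, captured on glutathione beads and DNA-barcoded, along with a tag-only sample. Incubation with 200 nmole of a 16-mer random double-stranded DNA library lasted 30 min at room temperature in Tris/NaCl/DTT/glycerol buffer, and was followed by washing, 0.1% formaldehyde crosslinking, proximity ligation, PCR amplification and Illumina NextSeq500 sequencing. Binding signal is the quotient of each hexamer's read frequency for a factor and its frequency for the tag-only sample.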
# ELF1 = ELF1 (Homo sapiens, UniProt P32519 1-619)
# Procedure, shortened: as §1
# EHF = molecular target: T2, EHF (Homo sapiens, UniProt Q9NZC4 1-300)
# T2 sequence: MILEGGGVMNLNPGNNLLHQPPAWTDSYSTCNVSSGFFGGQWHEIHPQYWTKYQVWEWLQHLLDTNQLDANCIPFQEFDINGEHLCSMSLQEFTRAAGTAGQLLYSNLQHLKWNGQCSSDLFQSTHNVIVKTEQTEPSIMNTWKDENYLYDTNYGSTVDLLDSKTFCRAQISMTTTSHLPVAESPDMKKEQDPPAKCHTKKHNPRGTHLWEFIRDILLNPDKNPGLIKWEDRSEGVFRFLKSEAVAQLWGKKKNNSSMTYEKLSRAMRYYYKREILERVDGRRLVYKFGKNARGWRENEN
# Procedure, shortened: as §1
# SPI1 = SPI1 (Homo sapiens, UniProt P17947 1-270)
# Procedure, shortened: as §1
# SPIB = SPIB (Homo sapiens, UniProt Q01892 1-262)
# Procedure, shortened: as §1
# FEV = molecular target: T3, FEV (Homo sapiens, UniProt Q99581 1-238)
# T3 sequence: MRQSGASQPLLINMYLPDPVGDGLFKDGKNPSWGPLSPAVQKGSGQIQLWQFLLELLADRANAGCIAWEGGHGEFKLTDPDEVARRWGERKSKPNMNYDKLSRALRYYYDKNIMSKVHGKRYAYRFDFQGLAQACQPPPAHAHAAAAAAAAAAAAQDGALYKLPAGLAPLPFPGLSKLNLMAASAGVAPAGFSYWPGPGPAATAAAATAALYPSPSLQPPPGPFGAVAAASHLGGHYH
# Procedure, shortened: as §1
# ETV5 = ETV5 (Homo sapiens, UniProt P41161 1-510)
# Procedure, shortened: as §1
# ELK4 = molecular target: T4, ELK4 (Homo sapiens, UniProt P28324-2 1-405)
# T4 sequence: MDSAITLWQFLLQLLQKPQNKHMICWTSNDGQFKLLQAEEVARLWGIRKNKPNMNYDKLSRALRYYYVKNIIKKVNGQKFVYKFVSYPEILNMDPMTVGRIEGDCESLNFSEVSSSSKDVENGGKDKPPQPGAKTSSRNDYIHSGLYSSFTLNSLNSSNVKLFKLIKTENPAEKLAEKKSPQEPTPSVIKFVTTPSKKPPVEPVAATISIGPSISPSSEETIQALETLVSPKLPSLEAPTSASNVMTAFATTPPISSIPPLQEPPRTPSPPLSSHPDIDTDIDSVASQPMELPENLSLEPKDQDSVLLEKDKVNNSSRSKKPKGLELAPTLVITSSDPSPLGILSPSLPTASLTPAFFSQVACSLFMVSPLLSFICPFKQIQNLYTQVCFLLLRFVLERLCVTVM
# Procedure, shortened: as §1
# ELF3 = molecular target: T5, ELF3 (Homo sapiens, UniProt P78545 1-371)
# T5 sequence: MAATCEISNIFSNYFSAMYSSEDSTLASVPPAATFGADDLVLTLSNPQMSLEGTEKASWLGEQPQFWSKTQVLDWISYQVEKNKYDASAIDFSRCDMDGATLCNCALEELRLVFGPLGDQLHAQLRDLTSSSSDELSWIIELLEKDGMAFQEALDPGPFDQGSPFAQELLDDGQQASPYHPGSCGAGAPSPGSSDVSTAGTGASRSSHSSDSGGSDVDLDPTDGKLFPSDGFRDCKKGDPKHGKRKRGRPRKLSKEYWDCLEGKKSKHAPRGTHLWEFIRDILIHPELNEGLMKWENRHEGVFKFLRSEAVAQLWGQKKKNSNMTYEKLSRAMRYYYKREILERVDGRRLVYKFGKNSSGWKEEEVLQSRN
# Procedure, shortened: as §1
# ERF = molecular target: T6, ERF (Homo sapiens, UniProt P50548 1-548)
# T6 sequence: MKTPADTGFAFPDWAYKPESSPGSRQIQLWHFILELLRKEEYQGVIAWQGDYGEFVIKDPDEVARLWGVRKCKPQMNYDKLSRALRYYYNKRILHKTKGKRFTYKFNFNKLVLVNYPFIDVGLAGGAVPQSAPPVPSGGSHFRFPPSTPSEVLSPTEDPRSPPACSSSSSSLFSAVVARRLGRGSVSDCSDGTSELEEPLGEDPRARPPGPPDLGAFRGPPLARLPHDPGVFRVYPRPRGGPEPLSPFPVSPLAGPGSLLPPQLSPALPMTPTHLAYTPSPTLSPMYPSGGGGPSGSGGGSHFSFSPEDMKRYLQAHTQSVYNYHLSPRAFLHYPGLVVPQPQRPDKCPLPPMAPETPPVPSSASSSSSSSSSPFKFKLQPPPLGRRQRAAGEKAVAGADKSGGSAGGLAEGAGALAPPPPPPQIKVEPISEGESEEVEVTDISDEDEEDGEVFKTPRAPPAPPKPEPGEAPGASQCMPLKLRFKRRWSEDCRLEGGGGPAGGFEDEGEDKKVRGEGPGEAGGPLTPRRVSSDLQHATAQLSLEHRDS
# Procedure, shortened: as §1
# ETV3L = molecular target: T7, ETV3L (Homo sapiens, UniProt Q6ZN32 1-361)
# T7 sequence: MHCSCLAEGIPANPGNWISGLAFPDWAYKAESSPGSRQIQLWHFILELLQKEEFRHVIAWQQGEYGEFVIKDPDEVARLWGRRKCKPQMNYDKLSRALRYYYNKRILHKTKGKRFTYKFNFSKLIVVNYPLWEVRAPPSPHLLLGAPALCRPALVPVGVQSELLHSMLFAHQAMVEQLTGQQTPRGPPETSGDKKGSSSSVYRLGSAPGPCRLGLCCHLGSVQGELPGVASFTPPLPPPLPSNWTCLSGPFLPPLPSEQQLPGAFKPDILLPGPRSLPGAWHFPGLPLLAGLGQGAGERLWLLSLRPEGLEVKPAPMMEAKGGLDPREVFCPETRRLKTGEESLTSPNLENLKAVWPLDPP
# Procedure, shortened: as §1
# ETS2 = molecular target: T8, ETS2 (Homo sapiens, UniProt P15036 1-469)
# T8 sequence: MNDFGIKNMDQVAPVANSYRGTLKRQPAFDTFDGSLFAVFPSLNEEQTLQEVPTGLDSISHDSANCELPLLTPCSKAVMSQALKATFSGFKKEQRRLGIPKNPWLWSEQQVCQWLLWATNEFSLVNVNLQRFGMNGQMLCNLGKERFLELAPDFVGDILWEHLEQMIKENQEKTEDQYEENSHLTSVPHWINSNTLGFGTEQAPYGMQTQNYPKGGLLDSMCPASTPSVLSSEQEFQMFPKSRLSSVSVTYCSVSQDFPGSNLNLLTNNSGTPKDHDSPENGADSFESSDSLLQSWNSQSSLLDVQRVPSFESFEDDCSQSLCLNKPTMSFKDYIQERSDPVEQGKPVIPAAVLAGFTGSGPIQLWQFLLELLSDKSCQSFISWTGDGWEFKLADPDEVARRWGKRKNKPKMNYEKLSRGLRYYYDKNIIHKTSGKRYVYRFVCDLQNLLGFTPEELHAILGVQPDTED
# Procedure, shortened: as §1
# SPDEF = molecular target: T9, SPDEF (Homo sapiens, UniProt O95238 1-335)
# T9 sequence: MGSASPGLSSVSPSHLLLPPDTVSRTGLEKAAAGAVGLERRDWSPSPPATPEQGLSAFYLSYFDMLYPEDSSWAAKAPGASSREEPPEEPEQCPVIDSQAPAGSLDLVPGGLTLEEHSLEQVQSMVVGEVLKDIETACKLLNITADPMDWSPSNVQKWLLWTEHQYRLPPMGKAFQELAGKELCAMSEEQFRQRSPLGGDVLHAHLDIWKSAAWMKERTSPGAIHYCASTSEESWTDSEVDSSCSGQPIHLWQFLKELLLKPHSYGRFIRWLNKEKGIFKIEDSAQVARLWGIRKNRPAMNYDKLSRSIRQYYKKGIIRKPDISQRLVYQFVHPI
# Procedure, shortened: as §1
# ETV7 = molecular target: T10, ETV7 (Homo sapiens, UniProt Q9Y603 1-341)
# T10 sequence: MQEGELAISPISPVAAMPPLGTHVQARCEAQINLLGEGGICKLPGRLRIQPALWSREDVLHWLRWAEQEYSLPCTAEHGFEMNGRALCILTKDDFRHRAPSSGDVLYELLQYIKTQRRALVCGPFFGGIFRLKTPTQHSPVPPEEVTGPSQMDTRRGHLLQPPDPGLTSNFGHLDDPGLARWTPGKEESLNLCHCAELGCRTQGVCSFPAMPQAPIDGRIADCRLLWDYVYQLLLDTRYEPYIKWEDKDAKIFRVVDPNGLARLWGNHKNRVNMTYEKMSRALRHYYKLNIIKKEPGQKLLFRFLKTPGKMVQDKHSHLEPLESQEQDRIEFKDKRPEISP
# Procedure, shortened: as §1
# ETV3 = molecular target: T11, ETV3 (Homo sapiens, UniProt P41162-2 1-143)
# T11 sequence: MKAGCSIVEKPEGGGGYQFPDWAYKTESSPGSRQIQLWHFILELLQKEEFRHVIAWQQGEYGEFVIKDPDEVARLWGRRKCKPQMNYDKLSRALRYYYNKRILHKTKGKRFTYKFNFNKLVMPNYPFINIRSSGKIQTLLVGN
# Procedure, shortened: as §1
# ETV6 = ETV6 (Homo sapiens, UniProt P41212 1-452)
# Procedure, shortened: as §1
# Sequence of SPIB (Q01892 whole entry): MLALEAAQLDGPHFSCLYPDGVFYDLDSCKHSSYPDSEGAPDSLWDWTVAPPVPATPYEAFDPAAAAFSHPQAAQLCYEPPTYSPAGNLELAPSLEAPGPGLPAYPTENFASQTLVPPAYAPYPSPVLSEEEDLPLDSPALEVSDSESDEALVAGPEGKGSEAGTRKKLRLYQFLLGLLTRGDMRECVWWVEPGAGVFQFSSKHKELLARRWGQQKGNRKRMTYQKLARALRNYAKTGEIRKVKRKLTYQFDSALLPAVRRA
# Sequence of ELF1 (P32519 whole entry): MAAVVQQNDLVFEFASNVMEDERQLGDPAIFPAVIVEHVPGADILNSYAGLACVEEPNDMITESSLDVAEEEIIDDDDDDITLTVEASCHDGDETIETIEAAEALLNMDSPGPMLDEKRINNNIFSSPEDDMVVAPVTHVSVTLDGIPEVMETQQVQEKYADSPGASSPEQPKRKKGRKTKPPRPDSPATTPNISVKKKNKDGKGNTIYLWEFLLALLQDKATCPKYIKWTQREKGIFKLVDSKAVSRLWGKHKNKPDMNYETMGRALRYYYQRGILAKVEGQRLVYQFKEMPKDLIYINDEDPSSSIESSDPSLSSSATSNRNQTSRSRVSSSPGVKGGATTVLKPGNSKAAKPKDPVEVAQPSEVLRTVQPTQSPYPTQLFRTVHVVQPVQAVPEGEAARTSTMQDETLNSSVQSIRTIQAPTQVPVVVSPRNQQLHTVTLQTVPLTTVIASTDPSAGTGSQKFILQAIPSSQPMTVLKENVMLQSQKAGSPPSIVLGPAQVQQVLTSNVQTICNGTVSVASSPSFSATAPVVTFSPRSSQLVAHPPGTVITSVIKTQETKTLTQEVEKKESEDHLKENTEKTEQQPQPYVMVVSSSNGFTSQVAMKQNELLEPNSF
# Sequence of ETV5 (P41161 whole entry): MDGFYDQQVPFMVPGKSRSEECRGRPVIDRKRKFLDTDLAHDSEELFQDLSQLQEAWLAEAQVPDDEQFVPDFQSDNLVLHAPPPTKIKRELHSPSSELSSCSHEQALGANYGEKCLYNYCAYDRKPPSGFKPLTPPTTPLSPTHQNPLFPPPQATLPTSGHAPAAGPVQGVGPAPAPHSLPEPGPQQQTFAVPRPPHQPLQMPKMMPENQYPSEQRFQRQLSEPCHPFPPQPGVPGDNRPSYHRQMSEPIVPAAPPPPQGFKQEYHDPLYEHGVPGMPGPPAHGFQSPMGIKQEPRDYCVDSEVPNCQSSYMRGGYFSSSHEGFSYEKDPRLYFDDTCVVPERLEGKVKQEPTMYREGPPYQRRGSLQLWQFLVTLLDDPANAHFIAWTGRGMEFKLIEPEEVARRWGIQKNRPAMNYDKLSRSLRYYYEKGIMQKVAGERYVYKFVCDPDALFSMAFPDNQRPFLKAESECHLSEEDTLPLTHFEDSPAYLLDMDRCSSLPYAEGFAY
# Sequence of ETV6 (P41212 whole entry): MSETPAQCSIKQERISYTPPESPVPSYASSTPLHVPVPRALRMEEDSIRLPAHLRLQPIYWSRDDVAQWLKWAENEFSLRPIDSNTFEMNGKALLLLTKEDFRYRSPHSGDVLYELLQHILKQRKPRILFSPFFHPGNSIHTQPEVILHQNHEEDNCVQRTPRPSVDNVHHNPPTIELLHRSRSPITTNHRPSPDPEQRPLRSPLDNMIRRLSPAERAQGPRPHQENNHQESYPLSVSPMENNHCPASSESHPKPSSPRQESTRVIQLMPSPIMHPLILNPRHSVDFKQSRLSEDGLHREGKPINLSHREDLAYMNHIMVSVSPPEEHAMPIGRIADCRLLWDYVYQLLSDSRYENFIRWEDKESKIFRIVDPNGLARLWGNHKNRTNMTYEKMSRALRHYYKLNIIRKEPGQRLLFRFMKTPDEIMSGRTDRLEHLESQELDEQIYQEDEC
sequence,measurement,setting,value
TGGCTG,binding signal,ERG,"1.04 fold enrichment (6-mer frequency, TF over GST control)"
same,binding signal,ELF1,"1.06 fold enrichment (6-mer frequency, TF over GST control)"
same,binding signal,EHF,"1.23 fold enrichment (6-mer frequency, TF over GST control)"
same,binding signal,SPI1,"1.02 fold enrichment (6-mer frequency, TF over GST control)"
same,binding signal,SPIB,"1.01 fold enrichment (6-mer frequency, TF over GST control)"
same,binding signal,FEV,"1.04 fold enrichment (6-mer frequency, TF over GST control)"
same,binding signal,ETV5,"1.08 fold enrichment (6-mer frequency, TF over GST control)"
same,binding signal,ELK4,"1.24 fold enrichment (6-mer frequency, TF over GST control)"
same,binding signal,ELF3,"1 fold enrichment (6-mer frequency, TF over GST control)"
same,binding signal,ERF,"1.17 fold enrichment (6-mer frequency, TF over GST control)"
same,binding signal,ETV3L,"1.09 fold enrichment (6-mer frequency, TF over GST control)"
same,binding signal,ETS2,"1.05 fold enrichment (6-mer frequency, TF over GST control)"
same,binding signal,SPDEF,"1.01 fold enrichment (6-mer frequency, TF over GST control)"
same,binding signal,ETV7,"1.07 fold enrichment (6-mer frequency, TF over GST control)"
same,binding signal,ETV3,"1 fold enrichment (6-mer frequency, TF over GST control)"
same,binding signal,ETV6,"1.02 fold enrichment (6-mer frequency, TF over GST control)"
